Test results: PubChem BioAssay
“And” between values parts separate entries of the source, which are not always exact repeats. Equal entries are not always repeated. Values without a mark were called inactive. The source made the active and inactive calls. Unless noted, how the calls were made is not given here.

Assays:
[1] = antimalarial activity against Dd2 strain (AID 2302;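 active means growth inhibition above 50% at the single 2 µM test dose, taken to imply half-maximal potency below 2 µM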;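 further: 0% = DMSO untreated growth and 100% = chloroquine plus artemisinin killed control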); settings: P. falciparum Dd2 in RBCs, LDH growth readout, 72 h; at 2 µM; stronger effect = higher value
[2] = HepG2 cytotoxicity, primary screen, cytotoxicity control for P. falciparum antimalarial project, cell-based, ATP luminescence (AID 2303;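 active means inhibition above 50%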;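 further: 0% = DMSO wells and 100% = digitonin-killed cells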); settings: HepG2 viability, 24-48 h, at 10 µM, stronger effect = higher value
[3] = target: L-lactate dehydrogenase (Plasmodium falciparum (isolate CDC / Honduras)) (UniProt Q27743); experiment: PfLDH activity inhibition – cell lysate, 3D7 strain, counter-screen for P. falciparum growth inhibition project (AID 2304);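 further: 0% = vehicle and 100% = reference inhibitor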; settings: P. falciparum 3D7 crude extract, LDH APAD/NBT absorbance; at 2 µM; stronger effect = higher value
Chain of L-lactate dehydrogenase (Plasmodium falciparum (isolate CDC / Honduras)) (Q27743 whole entry, looked up): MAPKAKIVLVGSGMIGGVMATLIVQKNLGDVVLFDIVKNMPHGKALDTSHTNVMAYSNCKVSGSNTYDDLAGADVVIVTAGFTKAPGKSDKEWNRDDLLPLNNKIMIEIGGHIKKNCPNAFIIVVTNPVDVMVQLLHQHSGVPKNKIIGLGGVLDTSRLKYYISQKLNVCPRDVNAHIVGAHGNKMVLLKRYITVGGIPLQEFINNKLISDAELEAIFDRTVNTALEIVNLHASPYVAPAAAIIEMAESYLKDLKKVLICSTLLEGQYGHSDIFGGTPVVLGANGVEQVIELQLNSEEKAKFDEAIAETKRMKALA

[4] = inhibition of 3D7 malaria parasite growth – strain 3D7 (AID 2306);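 further: 0% = DMSO wells and 100% = chloroquine plus artemisinin control wells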; settings: P. falciparum 3D7 erythrocytic growth, LDH absorbance, 72 h; at 2 µM; stronger effect = higher value

Compound	growth inhibition [1]	inhibition [2]	inhibition [3]	growth inhibition [4]
O=C(NC=Nc1cc([N+](=O)[O-])c(-c2ccncc2)n1-c1ccccc1)c1cccc(O)c1	56% (active)	2%	4%	100% (active)
CC(C)C[C@@H](C(=O)N[C@H](C(=O)Nc1nccs1)C(C)(C)C)[C@H](CCC(F)(F)F)N(O)C=O	71% (active)	11%	5%	97% (active)
Nc1ccc(-c2nc3cc(C4=N[C@H]5CCCC[C@H]5N4)ccc3o2)cc1[N+](=O)[O-]	33%	16%	1%	95% (active)
CCOc1cc(C=Cc2nc3ccccc3c(=O)[nH]2)cc(Cl)c1O	90% (active)	25%	2%	83% (active)
CCC[C@@H]([C@@H](CC(C)C)C(=O)N[C@@H](CCCCNC(=O)OCc1ccccc1)C(=O)Nc1ncccn1)N(O)C=O	98% (active)	3%	4%	100% (active)
CCn1c(C=Cc2cc(Br)ccc2O)nc2ccccc2c1=O	95% (active)	6%	-5%	95% (active)
CCC[C@@H]([C@@H](CC1CCCCC1)C(=O)N[C@H](C(=O)Nc1ccccn1)[C@H](C)CC)N(O)C=O	87% (active)	24%	2%	96% (active)
CCC[C@@H]([C@@H](CC(C)C)C(=O)N[C@@H](CCCN=C(N)NS(C)(=O)=O)C(=O)Nc1nccs1)N(O)C=O	41%	10%	0%	95% (active)
Oc1ccc(C=NNC(=S)Nc2cccc3ccccc23)c(O)c1	72% (active)	8%	-4%	89% (active)
CCC[C@@H]([C@@H](CC1CCCCC1)C(=O)N[C@H](C(=O)Nc1nccc(N)n1)C(C)(C)C)N(O)C=O	82% (active)	25%	5%	96% (active)
Cc1ccc(-c2cncc(-c3cc(NC4CCN(Cc5ccccc5)CC4)nc(-c4ccccc4)n3)c2)cc1	66% (active)	-2%	-4%	100% (active)
COc1cc(C=C(C2=NC(=O)CS2)c2nc3cccnc3n2C)ccc1O	48%	7%	-7%	89% (active)
N=C(N)c1ccc(C=Cc2ccc(C(=N)N)cc2O)cc1	80% (active)	10%	4%	92% (active)
CC(=NO)C1=C(O)C(c2ccccc2)N(c2ccccc2)C1=O (stereo unspecified)	23%	12%	-1%	99% (active)
O=[N+]([O-])c1ccc(-c2nc3ccc(C4=N[C@H]5CCCC[C@H]5N4)cc3[nH]2)cc1	30%	-1%	3%	100% (active)
CC[C@@H]([C@@H](CC(C)C)C(=O)N[C@@H](CCCCNC(=O)OCc1ccccc1)C(=O)Nc1ccccn1)N(O)C=O	99% (active)	-7%	-8%	98% (active)
O=C(/C=C/c1ccc(Cl)c(Cl)c1)NCCCCCN1CC[C@H](c2c[nH]c3ccccc23)[C@@H](O)C1	-2%	34%	-3%	99% (active)
O=[N+]([O-])c1ccc(Nc2nc(NN=Cc3cc(Cl)cc(Cl)c3O)nc(Nc3ccccc3)n2)cc1	72% (active)	29%	-6%	100% (active)
ON=C1CCc2cc(-c3nc(-c4ccc(OCCN5CCCCC5)cc4)[nH]c3-c3ccncc3)ccc21	54% (active)	73% (active)	3%	99% (active)
O=C(NC=Nc1cc([N+](=O)[O-])c(-c2cccnc2)n1-c1ccc(O)cc1)c1ccccc1	62% (active)	17%	6%	102% (active)

Compound	growth inhibition [1]	inhibition [2]	inhibition [3]	growth inhibition [4]
CN(C)c1cc(NN=Cc2cc(Cl)ccc2O)nc(N(C)C)n1	98% (active)	3%	0%	98% (active)
CCCCCC(C)C(C)c1cc(O)c2c(c1)OC(C)(C)CC2=Cc1ccncc1 (stereo unspecified)	78% (active)	-8%	2%	100% (active)
Oc1cccc(-c2nc(-c3ccccc3)c(-c3ccc4oc5ccc(-c6[nH]c(-c7cccc(O)c7)nc6-c6ccccc6)cc5c4c3)[nH]2)c1	35%	30%	4%	91% (active)
ON=C1CCc2cc(-c3cc(-c4ccc(OC5CCNCC5)cc4)oc3-c3ccncc3)ccc21	99% (active)	34%	3%	101% (active)
Cc1[nH]c2ccccc2c1C=NNc1nc(Nc2ccccc2)nc(Nc2ccccc2)n1	23%	3%	6%	87% (active)
COc1cc(-c2nc(-c3ccc4c(c3)CCC4=NO)c(-c3ccncc3)[nH]2)ccc1OCCN1CCN(C)CC1	77% (active)	53% (active)	3%	99% (active)
COc1ccc(Nc2nc(NN=Cc3cc(Cl)ccc3O)nc(Nc3ccccc3)n2)cc1	10%	55% (active)	0%	100% (active)
Oc1cccc(-c2nc(-c3cccc(I)c3)c(-c3ccc(-c4nc(-c5cccc(O)c5)[nH]c4-c4cccc(I)c4)cc3)[nH]2)c1	66% (active)	-4%	-2%	96% (active)
CN(C)c1nc(NN=Cc2cc(Cl)ccc2O)nc(Nc2ccc(F)cc2)n1	46%	32%	-3%	94% (active)
COc1ccc2ncc(F)c(CCN3C[C@H](CNCc4nc5c(cc4Cl)OCC(=O)N5)[C@H](O)C3)c2n1	15% and 23% and 30%	13% and 5% and 12%	0% and -2% and 2%	93% (active) and 90% (active)
COc1ccc2nccc([C@@H](O)CN3CC[C@H](NCc4nc5c(cc4Cl)SCC(=O)N5)[C@H](F)C3)c2c1	94% (active) and 100% (active)	10% and 20%	-3% and 1%	94% (active) and 99% (active)
Oc1ccc2ccccc2c1C=NNc1nc(Nc2ccccc2)nc(Nc2ccccc2)n1	73% (active)	55% (active)	-2%	99% (active)
CCCC[C@@H](C(=O)NCc1ccccc1C(F)(F)F)N1C(=O)CCC1C(=O)Nc1ccc([N+](=O)[O-])cc1 (stereo partly specified)	2%	7%	0%	94% (active)
Cc1cc(-c2cc(-c3ccc(OCCN(C)C)cc3)[nH]c2-c2ccc3c(c2)CCC3=NO)ccn1	92% (active)	-13%	-3%	100% (active)
C=CC[C@H](C[C@H](O)[C@H](Cc1ccccc1)NC(=O)c1ccc(-c2cccnn2)cc1)C(=O)NC1CCCCC1	-1%	2%	4%	83% (active)
CN(C)C(=S)NN=Cc1cccc(O)c1O	55% (active)	11%	-2%	91% (active)
CC1CCC(C[C@@H](C(=O)N[C@@H](CCC(=O)N2CCCCC2)C(=O)Nc2nccs2)[C@H](C(C)C)N(O)C=O)CC1 (stereo partly specified)	70% (active)	38%	7%	87% (active)
O=C(NN=Cc1nc2ccccc2[nH]1)c1cccc([N+](=O)[O-])c1	82% (active)	-3%	2%	99% (active)
COc1ccc(Nc2nc(NN=Cc3cc(Br)c(O)cc3O)nc(Nc3ccc([N+](=O)[O-])cc3)n2)cc1	23%	30%	4%	97% (active)
